In PubChem BioAssay AID2014 (Sanford-Burnham Center for Chemical Genomics, 2009):
About 3,000 (1%) of roughly 290,000 compounds were called active. How the calls were made is not given here. For the sample, actives were picked, then their nearest neighbours and some compounds at random.

Biological target: Polyadenylate-binding protein 1 (Homo sapiens) (UniProt P11940)
Assay: PABP poly(A) RNA binding inhibitors, primary screen, biochemical, fluorescence polarization, uHTS (AID 2014);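 further: calls also rest on retests at 20 µM and on dose response follow-up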
Conditions: stronger effect = higher value

Chain of Polyadenylate-binding protein 1 (Homo sapiens) (P11940 whole entry, looked up): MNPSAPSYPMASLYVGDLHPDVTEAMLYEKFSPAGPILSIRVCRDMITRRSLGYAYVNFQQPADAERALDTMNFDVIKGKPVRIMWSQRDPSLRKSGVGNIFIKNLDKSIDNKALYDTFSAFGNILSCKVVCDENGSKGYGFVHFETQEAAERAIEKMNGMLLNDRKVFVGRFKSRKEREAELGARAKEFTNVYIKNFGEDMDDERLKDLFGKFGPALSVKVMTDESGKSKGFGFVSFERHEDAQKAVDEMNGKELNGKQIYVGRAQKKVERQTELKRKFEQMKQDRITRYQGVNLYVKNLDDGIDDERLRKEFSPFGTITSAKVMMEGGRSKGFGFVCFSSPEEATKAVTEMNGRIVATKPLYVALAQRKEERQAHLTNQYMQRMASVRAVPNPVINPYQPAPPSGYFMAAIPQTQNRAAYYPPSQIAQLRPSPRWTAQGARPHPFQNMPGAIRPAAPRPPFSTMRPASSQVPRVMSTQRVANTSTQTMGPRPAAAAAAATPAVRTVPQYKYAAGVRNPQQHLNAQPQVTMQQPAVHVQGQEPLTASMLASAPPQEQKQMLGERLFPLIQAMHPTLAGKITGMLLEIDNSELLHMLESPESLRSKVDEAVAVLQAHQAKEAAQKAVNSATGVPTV

SMILES	inhibition (at 35 µM)	inhibition (confirmation repeats, at 20 µM) [%]
O=C(CCS(=O)(=O)Cc1ccccc1)Nc1ccc2c(c1)OCCO2	72% (active)	88.6
O=C(CCN1C(=O)[C@@H]2Cc3ccccc3CN2C1=O)NCCc1ccccc1	58.8% (active)	
O=C(CSc1ncn[nH]1)N/N=C/c1ccc(F)cc1	-7.9% (inactive)	
N#CC1=C(N)Oc2c(ccc3cccnc23)C1c1ccncc1 (configuration not stated)	10.6% (inactive)	
Cc1ccc(C2SCC(=O)N2c2ccccc2)cc1 (configuration not stated)	-0.7% (inactive)	
C[N+](C)(C)CCNC(=O)c1cc[n+](Cc2ccccc2)c(/C=N/O)c1	54.2% (active)	73.1
O=C(CSc1ccc(-c2ccco2)nn1)Nc1cccc(F)c1	-7.4% (inactive)	
Cc1cc(/C=C2/SC(=O)N(CC(=O)N3CCCC3)C2=O)c(C)n1C	19.7% (inactive)	
Cn1c(=O)n(C)c2cc(C(=O)Nc3ccc4c(c3)OCO4)ccc21	9.8% (inactive)	
O=C1OC(/C=C/c2ccccc2)=NC/1=C/c1ccco1	16.6% (inactive)	5.2
COCCn1c(SCC(=O)Nc2nc(C)cs2)nnc1C(C)C	2.9% (inactive)	
Cc1cccc(NC(=O)c2sc3nc4c(c(-c5ccco5)c3c2N)CCC4)c1	63% (active)	87.7
CC(C)Cc1nnc(NC(=O)CCc2ccccc2)s1	-7.4% (inactive)	
CC(=O)Nc1ccc(/C=N/Nc2ccc(C(=O)c3c(C)cc4ccccn34)cc2[N+](=O)[O-])cc1	9% (inactive)	
CC(=O)N1c2ccc(S(=O)(=O)NCCC(=O)N(C)C3CCCCC3)cc2CC1C (configuration not stated)	3.5% (inactive)	
COc1cccc(Nc2ncccc2C(=O)O)c1	11.9% (inactive)	
COc1ccc(CC(NC(C)=O)C(=O)NC2CCN(C(=O)c3ccc(Cl)cc3)CC2)cc1 (configuration not stated)	3.2% (inactive)	
COc1ccccc1C1=Nc2cccc3cccc(c23)N1	65.3% (active)	86.4
Cc1nc(N)nc(SCc2ccc([N+](=O)[O-])cc2)c1N	7.3% (inactive)	
CC1CSc2nnc(CCc3ccccc3)n21 (configuration not stated)	-2.9% (inactive)	
COc1cccc(CNc2ncc(-c3ccccc3)n2C)c1	-1.9% (inactive)	
Cn1c(=O)oc2cc(S(=O)(=O)NCCC(=O)NCc3ccccc3Cl)ccc21	1% (inactive)	
COC(=O)C1(C)NC(c2ccc(F)cc2)C2C(=O)N(c3ccccc3)C(=O)C21 (configuration not stated)	10.8% (inactive)	
COc1ccc(NS(=O)(=O)c2ccc(N3CCOCC3)c(NC(=O)c3ccccc3Br)c2)cc1	3.8% (inactive)	
Cc1ccc(C(=O)COC(=O)CCN2C(=O)C3C4CCC(C4)C3C2=O)cc1C (configuration not stated)	-12.4% (inactive)	
Cc1c(NC(=O)c2c([N+](=O)[O-])cnn2C)c(=O)n(-c2ccccc2)n1C	-1.3% (inactive)	
CC(C)(C)C1CCC(C(=O)NCC(c2cccs2)N2CCOCC2)CC1 (configuration not stated)	15.6% (inactive)	
